Compounds without any hit were thinned out: in the full panel of roughly 83,000, 20% have a hit.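 Assay: single dose, 48 h. Readout: percent growth (0 = no net growth; negative = cell death). Active: <10.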 Active and inactive are the calls of the source.

The subject of the first test is UO-31 renal. In words: NCI-60 one-dose screen, 48 h (100 = growth as untreated, 0 = no growth, -100 = all killed). The note with it: 10 µM.
`C/C(=C\CC/C=C(\C)CC/C=C(\C)CC[C@@H](O)C(C)(C)O)CC/C=C(\C)CC[C@@H](O)C(C)(C)O`: the growth was 30.5% (inactive).

As for `O=C(O)CCCCCCCCCCN1C(=O)/C(=C/c2cnc(-c3ccc(Cl)cc3)s2)SC1=S`, the growth is 38.1% (inactive).

On to `COc1ccc(C(=O)NC(=S)N2CCN(c3ncnc4c3cnn4-c3ccccc3)CC2)cc1`, for which the growth is 69% (inactive).

In the case of `COC[C@@H](CC(C)C)N=C1NC(=O)/C(=C/c2ccc3ncsc3c2)N1`, the growth is -12.7% (active).

Turning to `O=C(CN1CCN(c2ncnc3c2cnn3-c2ccccc2)CC1)Nc1nncs1`, the growth was -97.2% (active).

The test system of the next test is TK-10 renal. Described as above. The note with it: 10 µM.
Consider `COc1cc2c3c(n(CCCNC(C)C)c(=O)c2cc1OC)-c1nc2c(cc1C3=O)OCO2`, for which the growth is 97.2% (inactive).

As to `COc1ccc2cc([C@H](C)C(=O)NCc3ccccc3)ccc2c1`, the growth was 65.7% (inactive).

In the case of `O=C(Cn1nc(-c2ccccc2)ccc1=O)NNC(=S)NC1CCCCC1`, the growth was 109% (inactive).

On to `CN1CCCN(Cc2ccc(C(=O)Nc3cccc(Nc4ccc5cc(O)ccc5n4)c3)cc2C(F)(F)F)CC1`, for which the growth is 134% (inactive).

On to `O=C1Nc2cc(Cl)ccc2/C1=C/c1cccc(OCc2ccccc2)c1`, for which the growth is 33.6% (inactive).

As to `C/C(=C\CC/C=C(\C)CC/C=C(\C)CC[C@@H](O)C(C)(C)O)CC/C=C(\C)CC[C@@H](O)C(C)(C)O`, the growth is 64.6% (inactive).

As to `O=C(c1ccc([N+](=O)[O-])c([N+](=O)[O-])c1O)n1[nH]c(=O)c2ccccc2c1=O`, the growth was 120% (inactive).

With `O=C(O)CCCCCCCCCCN1C(=O)/C(=C/c2cnc(-c3ccc(Cl)cc3)s2)SC1=S`, the growth is 58.2% (inactive).

For the molecule `O=C1Nc2ccc(F)cc2/C1=C/c1cccc(OCc2ccccc2)c1`, the growth was 70.9% (inactive).

As to `COc1ccc(-c2nc(S(=O)(=O)c3ccccc3)c(S(C)(=O)=O)o2)cc1`, the growth is -99.3% (active).

Take `COc1ccc(C(=O)NC(=S)N2CCN(c3ncnc4c3cnn4-c3ccccc3)CC2)cc1`: the growth is 101% (inactive).

Regarding `C=CC(=O)Nc1nc(-c2cccc(NS(=O)(=O)c3cccc4c(N(C)C)cccc34)c2)cs1`, the growth is -76.9% (active).

Take `Cc1cc(=O)oc2cc(OCCCCOc3ccc(/C=C/C(=O)Nc4cccc(Cl)c4)cc3)ccc12`: the growth is 66.2% (inactive).

`COc1ccccc1C(=O)NNC(=O)CSc1nc2c(c(=O)[nH]1)CCCC2`: the growth was 132% (inactive).

With `NC1=NC(c2ccccc2Cl)N=C(Nc2nn[nH]n2)N1` (configuration not stated), the growth is 99.6% (inactive).

Take `COc1ccc2nc(Cl)c(-c3cc(-c4ccccc4)nc(=O)[nH]3)cc2c1`: the growth was 96.9% (inactive).

Take `O=c1[nH]n(C(=S)N/N=C/c2ccc(F)cc2)c(=O)c2ccccc12`: the growth was 102% (inactive).

With `O=C(CS(=O)(=O)c1oc(-c2ccc(Cl)cc2)nc1S(=O)(=O)c1ccccc1)N1CCCC1`, the growth was -94.5% (active).

For the molecule `O=C1Nc2cc(Cl)ccc2/C1=C/c1cccc(OCc2ccc(Br)cc2F)c1`, the growth is 77.9% (inactive).

As for `Cc1nc2c(cnn2-c2ccccc2)c(=O)n1-c1ccc(NC(=O)c2ccc(F)cc2)cc1`, the growth is 71% (inactive).

As for `S=c1nc(-c2ccccc2)cc(-c2cc3ccccc3nc2Cl)[nH]1`, the growth was 162% (inactive).

As for `Cc1ccc(C(=O)Nc2ccc(-n3c(C)nc4c(cnn4-c4ccccc4)c3=O)cc2)cc1`, the growth is 82.3% (inactive).

On to `Cc1cc(C)nc(NS(=O)(=O)c2ccc(N/C(N)=N/c3nccc(-c4cccs4)n3)cc2)n1`, for which the growth is 117% (inactive).

`COc1ccc(CN2[C@H](C(=O)NCc3ccc(C(=O)NO)cc3)Cc3c([nH]c4ccccc34)[C@H]2C2CC2)cc1`: the growth is 53.2% (inactive).

As to `O=C1Nc2ccc(Cl)cc2/C1=C/c1cccc(OCc2ccccc2)c1`, the growth is 77.2% (inactive).

In the case of `O=C(Cn1cc(CSc2nnc3oc4ccccc4n23)nn1)Nc1ccc(Br)cc1`, the growth was 85.8% (inactive).

Consider `CCN1CCN(c2ccc(NC(=O)Nc3ccc(-c4cc(C(=O)NC)c5ncccc5n4)cc3)cc2C(F)(F)F)CC1`, for which the growth was -98.9% (active).

Take `COc1ccc(-c2nc(S(=O)(=O)c3ccc(C)cc3)c(S(=O)(=O)CC(=O)N(C)Cc3ccccc3)o2)cc1`: the growth is 56% (inactive).

Take `COC[C@@H](CC(C)C)N=C1NC(=O)/C(=C/c2ccc3ncsc3c2)N1`: the growth is 27.8% (inactive).

In the case of `CC(C)Sc1nc(NC2CC2)c(C#N)c(-c2ccccc2)n1`, the growth is 92.9% (inactive).

In the case of `CCOC(=O)N/C(=C1/OCCN1C)[P+](c1ccccc1)(c1ccccc1)c1ccccc1`, the growth was 92.1% (inactive).

`CS(=O)(=O)Nc1ccc(-c2ccc3c(c2)ncn3-c2ccc(NC(=O)Nc3ccc(Cl)c(C(F)(F)F)c3)cc2)cc1`: the growth is -6.45% (active).

As to `CN1CCc2c(sc3ncnc(N/N=C/c4cn(-c5ccccc5)nc4-c4ccc(Cl)cc4)c23)C1`, the growth is 49.9% (inactive).

For the molecule `CC1(c2ccccc2)NC(=O)N(CC(=O)Nc2ccc(C(=O)/C=C/c3ccc(Br)cc3)cc2)C1=O` (configuration not stated), the growth is 76.7% (inactive).

Turning to `O=C(CN1CCN(c2ncnc3c2cnn3-c2ccccc2)CC1)Nc1nncs1`, the growth is -56.5% (active).

For `COc1ccc(C=CC(=O)c2ccc(-n3c(C)nc4c(cnn4-c4ccccc4)c3=O)cc2)cc1`, the growth is 86.8% (inactive).

As for `O=C(c1ccc(-n2c(=O)[nH]c3ccccc3c2=O)cc1)N1CCOCC1`, the growth was 97.2% (inactive).

The values above are taken from PubChem BioAssay (NCI).
